Data on 20 molecules can be found in PubChem BioAssay.

Experiment [1] can be described thus: antimalarial activity against Dd2 strain (AID 2302;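 active = growth inhibition above 50% at the single 2 µM test dose, taken to imply half-maximal potency below 2 µM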;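 also: 0% = DMSO untreated growth and 100% = chloroquine plus artemisinin killed control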). The settings on record: P. falciparum Dd2 in RBCs, LDH growth readout, 72 h; at 2 µM; stronger effect = higher value.
The nature of experiment [2]: HepG2 cytotoxicity, primary screen, cytotoxicity control for P. falciparum antimalarial project, cell-based, ATP luminescence (AID 2303;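 active = inhibition above 50%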;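 also: 0% = DMSO wells and 100% = digitonin-killed cells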). Conditions: HepG2 viability, 24-48 h, at 10 µM, stronger effect = higher value.
The target of experiment [3] is L-lactate dehydrogenase (Plasmodium falciparum (isolate CDC / Honduras)) (UniProt Q27743). The experiment can be described thus: PfLDH activity inhibition – cell lysate, 3D7 strain, counter-screen for P. falciparum growth inhibition project (AID 2304).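 Also: 0% = vehicle and 100% = reference inhibitor.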 The settings on record: P. falciparum 3D7 crude extract, LDH APAD/NBT absorbance; at 2 µM; stronger effect = higher value.
Chain of L-lactate dehydrogenase (Plasmodium falciparum (isolate CDC / Honduras)) (Q27743 whole entry, looked up): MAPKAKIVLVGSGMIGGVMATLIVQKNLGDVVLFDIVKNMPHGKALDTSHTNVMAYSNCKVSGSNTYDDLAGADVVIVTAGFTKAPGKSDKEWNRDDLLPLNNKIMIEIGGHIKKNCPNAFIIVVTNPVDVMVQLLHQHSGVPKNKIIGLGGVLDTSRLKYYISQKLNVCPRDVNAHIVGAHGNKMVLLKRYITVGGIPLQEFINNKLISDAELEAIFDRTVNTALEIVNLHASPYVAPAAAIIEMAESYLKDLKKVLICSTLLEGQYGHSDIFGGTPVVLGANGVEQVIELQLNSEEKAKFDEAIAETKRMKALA
Experiment [4] can be described thus: inhibition of 3D7 malaria parasite growth – strain 3D7 (AID 2306).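 Also: 0% = DMSO wells and 100% = chloroquine plus artemisinin control wells.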 Conditions: P. falciparum 3D7 erythrocytic growth, LDH absorbance, 72 h; at 2 µM; stronger effect = higher value.
The target in experiment [5] is Calcium-dependent protein kinase 1 (Plasmodium falciparum (isolate 3D7)) (UniProt P62344). Description: PfCDPK1 kinase inhibitors, biochemical, TCAMS library (AID 1159585; cut-off not given, nearly all actives have IC50 up to about 0.98 µM;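 also: inhibitors leave more ATP so luminescence rises with inhibition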). Conditions: recombinant PfCDPK1, Kinase-Glo ATP depletion luminescence.
Chain of Calcium-dependent protein kinase 1 (Plasmodium falciparum (isolate 3D7)) (P62344 whole entry, looked up): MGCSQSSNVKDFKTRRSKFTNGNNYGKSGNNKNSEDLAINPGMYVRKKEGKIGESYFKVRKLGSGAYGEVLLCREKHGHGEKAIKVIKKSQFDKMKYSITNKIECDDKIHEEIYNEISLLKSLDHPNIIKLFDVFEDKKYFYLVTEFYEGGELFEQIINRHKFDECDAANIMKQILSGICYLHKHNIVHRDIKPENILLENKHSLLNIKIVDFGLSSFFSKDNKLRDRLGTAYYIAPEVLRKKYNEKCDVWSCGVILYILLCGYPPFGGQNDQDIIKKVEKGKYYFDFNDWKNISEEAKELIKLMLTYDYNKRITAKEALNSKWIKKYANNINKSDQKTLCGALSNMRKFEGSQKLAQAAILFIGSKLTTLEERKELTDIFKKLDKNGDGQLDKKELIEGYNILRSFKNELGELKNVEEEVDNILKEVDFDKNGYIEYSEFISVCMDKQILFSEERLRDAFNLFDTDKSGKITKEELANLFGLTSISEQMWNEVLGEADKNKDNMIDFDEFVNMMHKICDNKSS
For experiment [6], the target named is Plasmodium falciparum protein kinase 6 (PK6, PF3D7_1337100) (UniProt Q8IDW1). The experiment can be described thus: PfPK6 kinase inhibitors, biochemical, TCAMS library (AID 1159586). Conditions: recombinant PfPK6, Kinase-Glo ATP depletion luminescence.
Chain of Plasmodium falciparum protein kinase 6 (PK6, PF3D7_1337100) (Q8IDW1 1-305): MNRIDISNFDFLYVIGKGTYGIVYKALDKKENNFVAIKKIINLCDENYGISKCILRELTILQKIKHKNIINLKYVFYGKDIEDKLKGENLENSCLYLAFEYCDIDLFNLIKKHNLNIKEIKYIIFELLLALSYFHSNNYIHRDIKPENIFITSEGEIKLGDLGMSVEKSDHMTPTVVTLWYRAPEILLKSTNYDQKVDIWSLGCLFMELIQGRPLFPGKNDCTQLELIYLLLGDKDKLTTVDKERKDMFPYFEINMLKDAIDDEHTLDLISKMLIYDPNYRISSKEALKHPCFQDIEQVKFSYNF
In experiment [7] the target is Protein kinase 7 (PK7), Plasmodium falciparum 3D7 (PF3D7_0213400) (UniProt Q7YTF7). Description: inhibition of Plasmodium PK7 catalytic activity – biochemical, TCAMS antimalarial set, Kinase-Glo luminescence (AID 1159587). The settings on record: recombinant PfPK7, Kinase-Glo ATP depletion luminescence.
Chain of Protein kinase 7 (PK7), Plasmodium falciparum 3D7 (PF3D7_0213400) (Q7YTF7 1-343): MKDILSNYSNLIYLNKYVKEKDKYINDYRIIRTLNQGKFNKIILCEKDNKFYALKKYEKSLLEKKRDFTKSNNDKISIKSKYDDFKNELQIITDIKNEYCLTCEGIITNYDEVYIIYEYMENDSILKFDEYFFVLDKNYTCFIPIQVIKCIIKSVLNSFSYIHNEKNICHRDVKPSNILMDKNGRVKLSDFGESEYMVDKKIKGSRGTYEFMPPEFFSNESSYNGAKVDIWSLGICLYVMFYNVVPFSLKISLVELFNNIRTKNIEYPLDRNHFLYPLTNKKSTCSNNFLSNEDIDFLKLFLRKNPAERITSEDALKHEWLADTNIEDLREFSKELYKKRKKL
Experiment [8] addresses Calcium-dependent protein kinase 4 (Plasmodium falciparum (isolate 3D7)) (UniProt Q8IBS5). Description: PfCDPK4 kinase inhibitors, biochemical, TCAMS library (AID 1159588; cut-off not given, nearly all actives have IC50 up to about 0.91 µM). The settings on record: recombinant PfCDPK4, Kinase-Glo ATP depletion luminescence.

Molecules are shown by their SMILES. Unmarked numbers belong to inactive results. For some of these results: Potency and affinity values are given separately. Active and inactive are the calls of the source. Unless noted, no rule for the calls is given here.

Chain of Calcium-dependent protein kinase 4 (Plasmodium falciparum (isolate 3D7)) (Q8IBS5 whole entry, looked up): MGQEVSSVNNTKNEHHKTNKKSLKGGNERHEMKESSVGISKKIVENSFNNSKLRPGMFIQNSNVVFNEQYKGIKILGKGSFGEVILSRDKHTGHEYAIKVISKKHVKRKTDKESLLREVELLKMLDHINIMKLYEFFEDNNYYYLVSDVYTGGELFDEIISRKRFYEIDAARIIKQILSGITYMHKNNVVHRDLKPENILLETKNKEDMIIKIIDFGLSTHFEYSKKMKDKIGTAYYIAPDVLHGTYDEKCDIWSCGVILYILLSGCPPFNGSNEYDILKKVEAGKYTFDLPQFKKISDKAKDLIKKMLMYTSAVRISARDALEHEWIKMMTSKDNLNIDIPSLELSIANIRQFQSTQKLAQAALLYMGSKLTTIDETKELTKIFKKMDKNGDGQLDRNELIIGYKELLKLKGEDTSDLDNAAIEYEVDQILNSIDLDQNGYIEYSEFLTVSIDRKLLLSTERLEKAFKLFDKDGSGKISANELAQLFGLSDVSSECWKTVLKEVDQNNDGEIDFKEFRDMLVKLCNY

For `CC(C)C[C@H](NC(=O)c1ccc(OCCN2CCOCC2)cc1)C(=O)N[C@H](/C=N/N1CCNC1=O)CCc1ccccc1`, the growth inhibition in experiment [1] is 94% (active); in experiment [4], 89% (active). In addition, the results for the inhibition in experiment [2] and in experiment [3] were 1% and 4%, respectively. The outcome in experiment [5], in experiment [6], in experiment [7] and in experiment [8] was inactive.

Consider `FC(F)(F)c1ccc2nc(-c3cccc(-c4ccc(CNCc5ccccc5)cc4)c3)[nH]c2c1`, for which the growth inhibition was 99% (active) in experiment [1] and 101% (active) in experiment [4]. Besides, the inhibition is 25% in experiment [2] and -4% in experiment [3]. In addition, the outcome in experiment [5], in experiment [6], in experiment [7] and in experiment [8] was inactive.

Consider `COc1ccc2[nH]cc(C3CCN(CCCCCNC(=O)c4ccc(-c5ccccc5)cc4)CC3)c2c1`, for which the growth inhibition is 16% in experiment [1] and 96% (active) in experiment [4]. Besides, the results for the inhibition in experiment [2] and in experiment [3] were 50% (active) and -8%, respectively. Besides, the outcome in experiment [5], in experiment [6], in experiment [7] and in experiment [8] was inactive.

In the case of `c1cc(Cc2ccc(Nc3c4ccccc4nc4ccccc34)cc2)cc(Nc2c3ccccc3nc3ccccc23)c1`, the growth inhibition in experiment [1] and in experiment [4] was 100% (active) each time. The inhibition is 91% (active) in experiment [2] and -5% in experiment [3]. The result in experiment [5], in experiment [6], in experiment [7] and in experiment [8] was inactive.

As to `COc1ccc(CCN(C)CCc2ccc(NC(=O)c3cccc4c(=O)c5ccccc5sc34)cc2)cc1`, the growth inhibition in experiment [1] is 33%; in experiment [4], 95% (active). Besides, the inhibition was 24% in experiment [2] and -2% in experiment [3]. In addition, the outcome in experiment [5], in experiment [6], in experiment [7] and in experiment [8] was inactive.

For `O=[N+]([O-])c1cccc(CNCC2CCN(CCc3ccccc3)CC2)c1`, the results for the growth inhibition in experiment [1] and in experiment [4] were 11% and 98% (active), respectively. The inhibition in experiment [2] was 15%; in experiment [3] it was -6%. Also, the outcome in experiment [5], in experiment [6], in experiment [7] and in experiment [8] was inactive.

With `Cc1nnsc1C(=O)Nc1ccc(-c2cccc(-c3nc4c(C)cccc4[nH]3)c2)cc1`, the values for the growth inhibition in experiment [1] and in experiment [4] were 47% and 98% (active), respectively. Besides, the inhibition was 23% in experiment [2] and 4% in experiment [3]. The outcome in experiment [5], in experiment [6], in experiment [7] and in experiment [8] was inactive.

For `COc1cccc2c(NN=Cc3ccc([N+](=O)[O-])cc3)ccnc12`, the growth inhibition is 16% in experiment [1] and 92% (active) in experiment [4]. Further, the inhibition in experiment [2] is 25%; in experiment [3], -3%. Besides, the outcome in experiment [5], in experiment [6], in experiment [7] and in experiment [8] was inactive.

Consider `COc1cc2nc(N[C@@H](CO)c3ccccc3)nc(NCc3ccccc3)c2cc1OC`, for which the values for the growth inhibition in experiment [1] and in experiment [4] were 71% (active) and 101% (active), respectively. Further, the inhibition in experiment [2] is 6%; in experiment [3] it was 1%. The outcome in experiment [5], in experiment [6], in experiment [7] and in experiment [8] was inactive.

On to `CCc1cccc(OCCCON2C(N)=NC(N)=NC2(C)C)c1`, for which the growth inhibition in experiment [1] was 94% (active); in experiment [4], 95% (active). The inhibition in experiment [2] was 63% (active); in experiment [3], 5%. Further, the result in experiment [5], in experiment [6], in experiment [7] and in experiment [8] was inactive.

As to `N#Cc1cccc(NC(=O)Nc2ccc(-c3csc(-c4nc5ccccc5[nH]4)c3)cc2)c1`, the figures for the growth inhibition in experiment [1] and in experiment [4] were 97% (active) and 103% (active), respectively. The inhibition in experiment [2] was 63% (active); in experiment [3] it was -3%. Further, the result in experiment [5], in experiment [6], in experiment [7] and in experiment [8] was inactive.

For the molecule `CC1(C)N=C(N)N=C(N)N1OCCCOc1ccc([N+](=O)[O-])cc1`, the growth inhibition in experiment [1] was 80% (active); in experiment [4] it was 94% (active). Moreover, the inhibition was 68% (active) in experiment [2] and 0% in experiment [3]. Further, the outcome in experiment [5], in experiment [6], in experiment [7] and in experiment [8] was inactive.

Regarding `c1ccc(C2CCC(N3CCC(N4CCCC4)CC3)CC2)cc1` (stereo not given), the growth inhibition in experiment [1] was 46%; in experiment [4] it was 102% (active). The inhibition in experiment [2] was 9%; in experiment [3], -2%. Besides, the result in experiment [5], in experiment [6], in experiment [7] and in experiment [8] was inactive.

`CC(=O)Nc1ncc(C(=O)Nc2cccc(-c3ccc(-c4nc5ccccc5[nH]4)cc3)c2)s1`: the growth inhibition in experiment [1] was 66% (active); in experiment [4], 101% (active). Also, the inhibition in experiment [2] was 12%; in experiment [3], -9%. In addition, the result in experiment [5], in experiment [6], in experiment [7] and in experiment [8] was inactive.

`COc1ccccc1-c1cccc(-c2cccc(NC(=O)c3ccc([N+](=O)[O-])o3)c2)n1`: the growth inhibition in experiment [1] is 59% (active); in experiment [4], 97% (active). Besides, the inhibition in experiment [2] was 78% (active); in experiment [3] it was -1%. Also, the result in experiment [5], in experiment [6], in experiment [7] and in experiment [8] was inactive.

For `CC(C)C[C@@H](NC(=O)OC(C)(C)C)C(=O)Nc1ccc(Cc2ccc(NC(=O)[C@@H](CC(C)C)NC(=O)OC(C)(C)C)cc2)cc1`, the growth inhibition in experiment [1] and in experiment [4] was 96% (active) throughout. The inhibition in experiment [2] is 8%; in experiment [3], 6%. Moreover, the result in experiment [5], in experiment [6], in experiment [7] and in experiment [8] was inactive.

As for `Cn1ccc(C(=O)Nc2ccc3c(c2)CN(Cc2ccc(N4CCCC4)o2)CCC3)n1`, the figures for the growth inhibition in experiment [1] and in experiment [4] were 72% (active) and 80% (active), respectively. The inhibition in experiment [2] was 19%; in experiment [3] it was 4%. Besides, the outcome in experiment [5], in experiment [6], in experiment [7] and in experiment [8] was inactive.

With `COc1ccccc1C1CCN(Cc2csc(NC(=O)c3ccc(-c4ccc(C(F)(F)F)cc4)cc3)n2)CC1`, the growth inhibition in experiment [1] is 23%; in experiment [4], 85% (active). The inhibition in experiment [2] was 62% (active); in experiment [3], -2%. Moreover, the outcome in experiment [5], in experiment [6], in experiment [7] and in experiment [8] was inactive.

`CN(C)c1ccc(CN2CCC(NC(=O)c3ccc(-c4cccc(Cl)c4)s3)CC2)cc1`: the figures for the growth inhibition in experiment [1] and in experiment [4] were 44% and 93% (active), respectively. Besides, the inhibition was 65% (active) in experiment [2] and -3% in experiment [3]. Also, the result in experiment [5], in experiment [6], in experiment [7] and in experiment [8] was inactive.

Consider `O=c1cc(NCCCNCc2cc3ccc(Br)cc3s2)[nH]c2ccccc12`, for which the growth inhibition was 8% in experiment [1] and 92% (active) in experiment [4]. Also, the inhibition in experiment [2] is 18%; in experiment [3], -2%. Further, the outcome in experiment [5], in experiment [6], in experiment [7] and in experiment [8] was inactive.
